Source: PubChem BioAssay
Many of the other results were omitted from the sample, so hits are more common in it than they were.
Pf apPOL inh: Pf-apPOL DNA polymerase inhibition. Recombinant Pf-apPOL, molecular beacon fluorescence, 1.5 h. inhibition, % at 10 µM. 0.25% of 210,000 active. AID 1794808
mHTT CaM bind: disrupts binding of mutant huntingtin to calmodulin; AlphaScreen His-mHTT/GST-CaM binding, luminescence; inhibition, % at 15 µM; 3.6% of 190,000 active; AID 1671202;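 further: 0% = both proteins with DMSO and 100% = one protein alone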
* = called active by the depositor; nt = no result shown; + = active, no number; ! = a repeat was not active. No stated cut-off is given here; in the data, active means inhibition above about 50%; inactive means the rest.

SMILES	Pf apPOL inh	mHTT CaM bind
COc1ccc(S(=O)(=O)CCC(=O)Nc2ccc(F)cc2F)cc1	-1	-11
CCCn1cnn2c(=O)cc(C)nc12	7	-5
Cc1noc(C)c1C1CCCN1C(=O)NC1CCCCC1 (configuration not stated)	3	-2
CCC(C)NC(=O)N1CCCN(C(C)=O)CC1 (configuration not stated)	2	-2
CC(C)c1cc(C2CCCN2C(=O)c2cc(-c3cccc(Cl)c3)on2)no1 (configuration not stated)	0	-6
O=C(Nc1ccccc1)N1CCCC(OCc2ccc(F)c(F)c2)C1 (configuration not stated)	-4	-4
O=C1OC(c2ccc(I)cc2)=N/C1=C\c1cccc(F)c1	-6	-1
COc1ccccc1N1CCN(C(=O)C2CCCN(c3cc(=O)n(C)c(=O)n3C)C2)CC1 (configuration not stated)	3	5
CCn1c(-c2cc(NC(=O)C3CC3)n[nH]2)cc2c(OC)cccc21	-5	50*
COc1cccc(NC(=O)Nc2nnc(COc3ccc(C)cc3C)s2)c1	-4	-5
COc1ccc(OC)c2sc(N(CCN(C)C)C(=O)c3cccc(SC)c3)nc12	2	18
COCCn1cc2c3c(cccc31)CN(C(=O)Cc1cccc(F)c1)CC2	-1	40
CCN(Cc1ccccc1)C(=O)CN(C)S(=O)(=O)c1ccc2[nH]c3c(c2c1)CCCC3	-3	65*
Cc1nc(N2CCOCC2)c2c(C)c(C(=O)Nc3cccc(C(F)(F)F)c3)sc2n1	-10	41
N#CC1=C(N)Oc2n[nH]c(-c3ccccc3)c2C1c1ccc2c(c1[N+](=O)[O-])OCO2 (configuration not stated)	-4	51*
C[C@H]1[C@@H](OC(=O)Oc2ccc([N+](=O)[O-])cc2)CC[C@@]23CCCN2C(=O)CCC[C@@H]13	-9	10
CCC(=O)Nc1nc(C)c(-c2csc(Nc3ccccn3)n2)s1	0	41
CNc1ccc(Cl)c2c1C(=O)c1ccccc1C2=O	33	77*
O=C(Nc1cccnc1)c1ccc([N+](=O)[O-])o1	6	-4
O=C1C(=O)N(Cc2c(F)cccc2Cl)c2ccc(Br)cc21	0	66*
Cc1ccc(N2CC(NC(=O)NCCCn3ccnc3)CC2=O)cc1 (configuration not stated)	-3	98*
COc1cccc(OC)c1CCOC(=O)c1c(F)cccc1F	-16	nt
Cc1nc2ncccn2c1-c1csc(Nc2cccc([N+](=O)[O-])c2)n1	-14	-2
C[C@H]1[C@@H](NC(=O)c2ccc(Cl)c(C(F)(F)F)c2)CC[C@@]23CCCN2C(=O)CCC[C@@H]13	0	16
CCCCC1(C)OC(=O)C(=Cc2ccc(N(CC)CC)cc2)C(=O)O1 (configuration not stated)	4	3
SMILES	Pf apPOL inh	mHTT CaM bind
O=C(Cc1ccc(F)cc1)N(CCCn1ccnc1)c1nc2c(Cl)cccc2s1	4	91*
CCc1ccc(S(=O)(=O)N=C2C=C(Nc3ccccc3OC)C(=O)c3ccccc32)cc1	0	93*
O=C(CC1CCCC1)NCC1CC(=O)N(Cc2ccccc2)C1 (configuration not stated)	-4	-16
COc1cc(OC)c(C2N(c3ccc(Cl)cc3)C(=O)C3CCCN32)cc1OC (configuration not stated)	0	67*
Cc1cc(C)cc(C(=O)N2CCCN(Cc3nc4ccccc4o3)CC2)c1	3	34
COc1ccccc1CN1COc2ccc3c(c2C1)OC(=Cc1cc(OC)c(OC)c(OC)c1)C3=O	-17	8
O=[N+]([O-])c1cccc2c1NC(c1ccc(Cl)cc1)C1CC=CC21 (configuration not stated)	1	86*
Cc1ccc(N(CC(O)CN2C(=O)NC(C)(C)C2=O)S(=O)(=O)c2ccc([N+](=O)[O-])cc2)cc1 (configuration not stated)	-3	61*
CC1Oc2ccccc2C=C1C=C1SC(=S)NC1=O (configuration not stated)	-13	59*
O=C(Nc1ccc2ncnc(N3CCCCC3)c2c1)c1ccccc1Br	-1	44
CCOc1cc2c(c([N+](=O)[O-])c1)NC(c1ccccc1F)C1CC=CC21 (configuration not stated)	-2	95*
Cn1nc(C(=O)NCc2ccccc2)c2c1CCN(C(=O)C1CCCCC1)C2	-9	85*
COc1ccc(NC(=O)N2CCC(c3cc(N)on3)CC2)cc1	-2	1
O=C(O)CCC(=O)Nc1nc2n(n1)C(c1ccccc1)C=C(c1ccc(Cl)cc1)N2 (configuration not stated)	2	31
CC(C)(C)N=C1Nc2ccccc2NC12CCCN(C(=O)Cc1ccccc1F)C2 (configuration not stated)	-2	65*
CC1CCCN(S(=O)(=O)c2ccc(C(=O)Nc3nc(-c4ccccn4)cs3)cc2)C1 (configuration not stated)	-1	100*
CC(=O)Nc1nc2ccccc2n1CCN(C)C	0	-1
O=C(CCN1C(=O)c2cccc([N+](=O)[O-])c2C1=O)NCc1ccco1	3	3
COc1ccccc1C(=O)NC1CCN(c2nnc3cccc(C)n23)CC1	-2	2
CN1CCN(C(=O)c2cc3nc(-c4ccc(Br)cc4)cc(C(F)(F)F)n3n2)CC1	-1	12
COc1ccccc1C1N(c2ccc(Cl)c(Cl)c2)C(=O)C2CCCN21 (configuration not stated)	0	100*
CNc1nc2c(C)cccn2c(=O)c1C=Nc1ccc(C)cc1	-6	20
Cc1cccc(C2CCCN2C(=O)Cc2ccc(F)cc2)c1 (configuration not stated)	-4	-1
COc1ccc(CN2CCc3nc(N4CCN(c5ncccn5)CC4)ncc3C2)c(OC)c1	-1	100*
CC1CCCN(Cc2cc(Cl)cc(Cl)c2O)C1 (configuration not stated)	0	-2
SMILES	Pf apPOL inh	mHTT CaM bind
O=C(C1=CN(c2ccccc2)c2cc(Cl)ccc2S1(=O)=O)N1CCCCC1	0	-9
COc1ccccc1NC(=O)c1c(NCc2sccc2C)sc2c1CCC2	-20	56*
Cc1cccc(OCC(=O)N2CCCC(C)(C(=O)NCc3ccccc3)C2)c1 (configuration not stated)	-1	-3
O=C(Nc1ccccc1)C1CC(=O)N(CCc2c[nH]c3ccc(Cl)cc23)C1 (configuration not stated)	3	33
CCOC(=O)N1CCN(C(=O)C2CC(=O)N(Cc3ccc(OC)cc3)C2)CC1 (configuration not stated)	3	2
O=C(NCc1ccccn1)c1cccc(N2CCNC(c3ccccc3)C2)n1 (configuration not stated)	-20	85*
N#CC1=C(N)N(c2ccccc2)C2=C(C(=O)CCC2)C1c1ccsc1 (configuration not stated)	-6	0
Fc1ccc(Cn2cc(-c3noc(-c4ccccc4)n3)nn2)cc1	1	-6
Cc1[nH]c2ccccc2c1C(=O)CN1CCCCC1	-5	-1
CCn1c2c(c3ccccc31)CN(C(=O)c1ccc(C#N)cc1)CC2	-4	54*
COc1ccc(-c2cc(C(F)(F)F)n3ncc(C(=O)Nc4ccc(C)cc4)c3n2)cc1OC	-12	1
O=[N+]([O-])c1cc(C(F)(F)F)ccc1Sc1ccccc1	-4	55*
Cc1cccc(NC(=O)CCCN2C(=O)c3cccnc3C2=O)c1C	-21	6
